High-throughput results (PubChem BioAssay)
aSyn 5UTR act = Activators via SNCA 5'UTR binding, MLPCN. alpha-synuclein 5'UTR reporter, activators screen. activity score, % (tested at 7.5 µM), hits read low. hit rate 7.1% among 300,000; in the data active = activity score below about -60%
Large screens that a line does not name were inactive. The list is a sample of the results.

CCOc1ccc(-c2cc(C(=O)N3CCCC3)c3ccccc3n2)cc1	aSyn 5UTR act -68
CC(NC(=O)CCl)c1ccccc1Br (stereo not given)	aSyn 5UTR act -99
Cc1nn(Cc2ccccc2Cl)c2sc(C(=O)NCCCn3ccnc3)cc12	aSyn 5UTR act -105
Cn1c(SCc2c(F)cccc2Cl)nnc1-c1cccs1	aSyn 5UTR act -83
CCCSc1nnc(-c2ccccc2N)c(=O)[nH]1	aSyn 5UTR act -70
CSc1ccc(-c2nnn(Cc3ccc(C)cc3)n2)cc1	aSyn 5UTR act -168
O=C(NCc1ccco1)C(=O)NCc1ccccc1Cl	aSyn 5UTR act -70.6
CC(C)C(=O)Nc1nc(-c2ccc([N+](=O)[O-])cc2)cs1	aSyn 5UTR act -73.7
Brc1ccc(C2=Nn3c(nnc3-c3n[nH]c4c3CCC4)SC2)cc1	none
N#C/C(=C\c1cc(Cl)c(OCc2ccc(Cl)cc2)c(Cl)c1)C(N)=O	aSyn 5UTR act -143
COc1ccccc1-c1ccc(NC2CCCC2)nn1	aSyn 5UTR act -120
O=C(Nc1ccc(CN2CCCCC2)cc1)Nc1ccccc1Cl	aSyn 5UTR act -90
O=C(/C=C/Nc1cccc(O)c1)c1ccccc1	aSyn 5UTR act -180
O=C(/C=C/c1ccccc1[N+](=O)[O-])c1ccccc1Br	aSyn 5UTR act -79
Cc1ccnc(NC(=O)CCNC(=O)c2ccc(Cl)cc2)c1	aSyn 5UTR act -110
O=C(Nc1cc(N2CCCCC2)ncn1)c1ccc(F)cc1	aSyn 5UTR act -86
COc1ccc(-c2cc(C(=O)NCc3cccnc3)no2)cc1	aSyn 5UTR act -116.6
CCOC(=O)c1c(C)[nH]c(N=Nc2ccccc2Cl)c1C	aSyn 5UTR act -119
COC(=O)c1ccc(CN2C(=O)NC3(CCCCC3)C2=O)cc1	aSyn 5UTR act -124
COc1cc(C(=O)Nc2ccc3c(c2)OCCO3)ccc1OC(F)F	aSyn 5UTR act -153
COc1ccc(/C(C)=N/Nc2ncc(Cl)cc2Cl)c(O)c1	aSyn 5UTR act -92
COc1ccccc1Nc1nc(NCCO)nc(N)c1[N+](=O)[O-]	none
O=C(Nc1nccs1)c1ccc(-c2ccc(Cl)cc2)o1	aSyn 5UTR act -207
COc1cc2c(cc1OC)C(C)N(C(=O)c1cc(Cl)nc(Cl)c1)CC2 (stereo not given)	aSyn 5UTR act -105
O=C(Nc1ccc(-c2nc3ccc(NC(=O)c4cccs4)cc3[nH]2)cc1)c1cccs1	none
Cc1ccnc(S(=O)(=O)Cc2ccc([N+](=O)[O-])cc2)n1	aSyn 5UTR act -70
O=C(NC(=O)c1ccccc1)Nc1ccc(-c2cnco2)cc1	aSyn 5UTR act -143
NC(=O)c1cc(Br)cc(C2CCCCC2)c1O	none
O=C1C(=O)N(c2cccc(Cl)c2)C(c2ccccc2[N+](=O)[O-])/C1=C(\O)c1ccccc1 (stereo not given)	aSyn 5UTR act -87.9
Cc1ccc(NC(=O)/C=C/c2ccco2)nc1	aSyn 5UTR act -63
COc1ccc(NC(=O)/C=C/c2ccco2)cn1	aSyn 5UTR act -237.3
O=C(CCl)NN1C(=O)NC(c2ccccc2)(c2ccccc2)C1=O	aSyn 5UTR act -86
Cc1ccc(-c2noc(/C=C/c3ccccc3)n2)cc1	aSyn 5UTR act -202
O=[N+]([O-])c1nn(-c2ccc3c(c2)OCCO3)n(O)c1=NCCC1=CCCCC1	aSyn 5UTR act -139.4
O=C1c2ccccc2S(=O)(=O)c2cc(N3CCc4ccccc4C3)ccc21	aSyn 5UTR act -180
O=C(/C=C/c1ccc2ccccc2c1)c1ccoc1	aSyn 5UTR act -123
Nc1nc(-c2ccccn2)nc(N)c1Cc1ccccc1F	aSyn 5UTR act -246
COc1ccc(NC(=O)C2CCCN(c3ncccn3)C2)cc1 (stereo not given)	aSyn 5UTR act -74.8
Nn1c(-c2cccs2)nc2sc3c(c2c1=O)CCCC3	aSyn 5UTR act -149
COc1ccccc1C(=O)NNC(=O)c1ccc(F)cc1	aSyn 5UTR act -92
CCOC(=O)c1sc(NNC(=O)c2ccc(F)cc2)nc1C	aSyn 5UTR act -76
O=C(Nc1nnc(Cc2ccccc2)s1)c1cccs1	aSyn 5UTR act -127.7
CN=Cc1nc(-c2ccccc2)oc1O	aSyn 5UTR act -97
COc1ccc(CNc2ncccc2[N+](=O)[O-])cc1	aSyn 5UTR act -80
Cc1ccc(NC(=O)c2cnccn2)cc1	aSyn 5UTR act -82
O=C(Cn1nnc(-c2ccc(NC(=O)c3ccccc3F)cc2)n1)NCc1ccc(F)cc1	aSyn 5UTR act -65.8
CC1(C)Cc2c(sc3ncnc(NNC(=S)NCc4ccccc4)c23)CO1	none
Nc1c(C(=O)NCc2ccco2)nnn1-c1ccccc1	aSyn 5UTR act -125
CC(=O)Nc1ccc(NC(=O)c2cc(-c3cc(C)cc(C)c3O)n[nH]2)cc1	aSyn 5UTR act -108
CC(C)CC(=O)Nc1ccc(-c2cn3cccnc3n2)cc1	aSyn 5UTR act -80
CCOC(=O)C/C(C)=N/NC(=O)c1cccs1	aSyn 5UTR act -131
COc1cc2c(c(OC)c1OC)-c1ccc(OC)c(=O)cc1[C@@H](N(C)CC#CCO)CC2	none
COc1cccc(CNC(=O)CN2C(=O)CSc3ccc(S(=O)(=O)N4CCCCC4)cc32)c1	aSyn 5UTR act -160
Cc1cc(N2CCN(c3nc(-c4ccc([N+](=O)[O-])cc4)cs3)CC2)c2ccccc2n1	none
Cc1nc(SCC(=O)c2ccc(Cl)s2)c2oc3ccccc3c2n1	aSyn 5UTR act -94
COc1ccc(C(=O)Nn2c(SCC(=O)NCC3CCCO3)nc3ccccc3c2=O)cc1 (stereo not given)	none
CC(C)Oc1ccc(C(=O)NC(=S)N2CCOCC2)cc1	aSyn 5UTR act -79
COc1cccc(C(=O)COc2ccc3c(C)cc(=O)oc3c2)c1	aSyn 5UTR act -106
COc1ccc(-c2c(C)nc3c(-c4ccccn4)cnn3c2N)cc1	aSyn 5UTR act -181
Cc1nc(NC(=O)/C=C/c2ccccc2)sc1C(=O)N(C)C	aSyn 5UTR act -166
CCC(=O)N1CCN(c2nc3ccccc3s2)CC1	aSyn 5UTR act -105
Cc1ccc2nc(-c3ccc(NS(=O)(=O)c4ccc(F)c(F)c4)cc3)sc2c1	aSyn 5UTR act -123.8
COc1cccc(/C=N/Nc2cc(-n3nc(C)cc3-c3ccccc3)ncn2)c1O	none
c1ccc(-c2nc(-c3ccc(-c4ccon4)s3)no2)cc1	aSyn 5UTR act -104
CC1CCC(=O)N(CCOc2ccccc2)CC1 (stereo not given)	aSyn 5UTR act -80.1
COc1cccc(/C=N/Nc2snc(SC)c2C#N)c1O	aSyn 5UTR act -157
Fc1ccc(-n2nnc(-c3ccnc4ccccc34)n2)cc1	aSyn 5UTR act -154
O=C1c2ccccc2NC(c2ccco2)N1/N=C/c1ccco1 (stereo not given)	aSyn 5UTR act -92
OCCCNc1c2ccccc2nc2ccccc12	aSyn 5UTR act -155
O=C1c2cccc3c(N4CCCCC4)ccc(c23)C(=O)N1CCO	aSyn 5UTR act -120
Cc1ccc2c(c1)C(=O)C(=O)N2CCCOc1ccccc1C	aSyn 5UTR act -110
CCc1nc(-c2ccc(-c3ccc(OC)cc3)nc2OC)no1	aSyn 5UTR act -132
Cc1ccc(NC(=O)O/N=C/c2c(C)nn(C(C)(C)C)c2C)cc1Cl	none
Cc1cc(C)c2c(c1)C(=O)/C(=C/c1ccc(C(=O)O)cc1)CC2	aSyn 5UTR act -79
Clc1ccc2[nH]c3c(NCCCN4CCOCC4)ncnc3c2c1	aSyn 5UTR act -62.4
Cn1nc(OC(=O)Nc2ccc(Cl)cc2)cc1C(F)(F)F	aSyn 5UTR act -85
COc1ccccc1NC(=S)N(Cc1ccco1)Cc1cc2cc(C)c(C)cc2[nH]c1=O	none
O=C(c1ccccc1)c1ccc(N2CCCC2)cc1	aSyn 5UTR act -108.6
